# TDP1 cell noCPT: qHTS for Inhibitors of human tyrosyl-DNA phosphodiesterase 1 (TDP1): qHTS in cells in absence of CPT; hit rate 15% among 420,000; DT40 Tdp1-/- hTDP1 cells, no CPT, ATP luminescence, 48 h; Potency, µM (top dose mostly 46.2 µM), for inactives: at the highest dose activity change, negative = growth inhibition, hits mostly inhibitors; AID 686978, 2013; note: potency is the fitted concentration of half-maximal effect; % is set by controls: 0 for no effect and ±100 for the full control effect; nearly all actives have a fitted effect of over 55% in size
#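 Chicken DT40 Tdp1-/- cells stably complemented with human TDP1 were seeded at 400 cells/well with DMSO in place of 20 nM camptothecin. After compound pinning, cells grew at least 48 hr at 37 °C; viability read by CellTiter-Glo luminescence.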
# TDP1 block: qHTS Assay for Inhibitors of Tyrosyl-DNA Phosphodiesterase (TDP1); AID 485290, 2010; Potency, µM (highest dose often 130 µM), inactives show at the top dose activity change, negative = inhibition, hits mostly inhibitors; hit rate 0.28% among 350,000; recombinant TDP1, AlphaScreen DNA substrate cleavage; Tyrosyl-DNA phosphodiesterase 1 (Homo sapiens), Q9NUW8; note: potency is the fitted concentration of half-maximal effect; % is set by controls: 0 for no effect and ±100 for the full control effect; nearly all actives have a fitted effect of over 40% in size
# Target sequence (Q9NUW8 whole entry, looked up): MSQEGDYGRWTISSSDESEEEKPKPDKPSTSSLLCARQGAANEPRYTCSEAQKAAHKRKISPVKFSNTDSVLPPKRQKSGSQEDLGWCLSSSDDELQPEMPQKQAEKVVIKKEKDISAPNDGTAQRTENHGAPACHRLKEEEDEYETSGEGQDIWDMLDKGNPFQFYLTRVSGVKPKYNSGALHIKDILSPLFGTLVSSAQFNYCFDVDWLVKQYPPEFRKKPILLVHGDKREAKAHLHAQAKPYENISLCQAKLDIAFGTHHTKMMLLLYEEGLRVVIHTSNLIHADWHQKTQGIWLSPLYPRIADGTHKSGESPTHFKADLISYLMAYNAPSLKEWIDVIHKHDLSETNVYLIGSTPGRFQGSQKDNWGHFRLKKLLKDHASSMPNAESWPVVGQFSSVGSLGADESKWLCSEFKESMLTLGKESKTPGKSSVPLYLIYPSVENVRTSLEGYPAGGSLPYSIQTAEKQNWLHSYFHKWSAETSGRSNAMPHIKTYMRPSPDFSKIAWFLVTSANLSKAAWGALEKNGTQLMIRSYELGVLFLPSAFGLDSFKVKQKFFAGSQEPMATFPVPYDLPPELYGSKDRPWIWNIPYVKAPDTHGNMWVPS
#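 AlphaScreen read-out: signal falls as enzyme removes the 3' tyrosine-FITC from a 5'-biotinylated DNA oligo (15 nM, 5 min, RT). Enzyme was E. coli-made recombinant Tdp1 at 1 nM, exposed to compound for 15 min beforehand; beads 10 ug/ml, 10 min.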
# DT40 TDP1 CPT: qHTS for Inhibitors of human tyrosyl-DNA phosphodiesterase 1 (TDP1): qHTS in cells in presence of CPT; chicken DT40 Tdp1-/-;hTDP1 cells + 20 nM CPT, ATP luminescence, 48 h; Potency, µM (doses to about 46.2 µM), without a hit: at the top dose activity change, negative = growth inhibition, actives largely listed as inhibitors; hit rate 12% among 420,000; AID 686979, 2013; note: potency is the fitted concentration of half-maximal effect; % is set by controls: 0 for no effect and ±100 for the full control effect; nearly all actives have a fitted effect of over 55% in size
#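 Chicken DT40 Tdp1-/- cells complemented with human TDP1, 400 cells/well, exposed to compounds plus 20 nM camptothecin for at least 48 h at 37 C; viability read as ATP content by CellTiter-Glo luminescence.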
# IL1B secr inh: qHTS for Inhibitors of Inflammasome Signaling: IL-1-beta AlphaLISA Primary Screen | hit rate 4.7% among 360,000 | THP-1 LPS/ATP IL-1B secretion, AlphaLISA, 16 h; active compounds read low | activity change, % at 57.5 µM; in the data active = activity change below about -50%; inconclusive = mostly about -30% to -49%; note: % is set by controls: 0 for no effect and ±100 for the full control effect
#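 THP-1 cells pretreated 1 hr with compounds (up to 57.5 uM final), then stimulated with LPS (250 ng/mL final) plus ATP (1.25 mM final); secreted IL-1B measured by AlphaLISA after 16 hr, decreased signal indicating inhibition.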
# TGFb SMAD3 inh: qHTS for Inhibitors of TGF-b | HepG2 CAGA-GFP TGF-b/SMAD3 reporter, GFP fluorescence, 18 h; TGF-beta stimulated, 500 pg/mL final | Potency, µM (top dose mostly 46.1 µM), for inactives: at the highest dose activity, negative = inhibition, actives largely listed as inhibitors | hit rate 1.2% among 410,000 | AID 588855, 2011; note: potency is the fitted concentration of half-maximal effect; % is set by controls: 0 for no effect and ±100 for the full control effect; nearly all actives have a fitted effect of over 65% in size
#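 HEPG2 CAGA-GFP, 1000 cells/well; 2 h settle, 37 C; cpd via pin tool; TGF-b 500 pg/mL final; 18 h, 37 C; GFP imaging ex488/em500-530; %Activity normalised to -TGF-b and +DMSO controls; CRC fit, curve class.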
# HepG2 viability: qHTS for Inhibitors of TGF-b: Cytotox Counterscreen; HepG2 CAGA-GFP viability, ATP luminescence, 18 h; Potency, µM (highest dose often 46.1 µM), for inactives: top-dose activity change, negative = cytotoxicity, usual class: cytotoxic; hit rate 0.76% among 410,000; note: potency is the fitted concentration of half-maximal effect
#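 CellTiter-Glo luminescence gave cytotoxicity after 18 hours at 37 degrees C. The cells were HepG2 CAGA-GFP in 1% FBS DMEM, stimulated with 500 pg/mL TGF-beta after compound addition. %Activity was normalised to no-cell wells (complete cell-killing) and DMSO (no toxicity), and curves were fitted and classified.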
# The depositor's hits bear a star; i = inactive; ? = inconclusive; nt = not tested or not shown; [ ] = another dose, or the depositor's remark. Rows were chosen to be rich in hits. Some 18% of all compounds tested hit in one or more screens of this group. Unless noted, calls come from the whole dose curve; as a rule, active = well fitted curve in the direction sought with a large enough effect; inconclusive = small, poorly fitted or top-dose-only effect, or another doubt; inactive = no such curve, though single readings can be large; an effect the other way counts as inactive or inconclusive.
SMILES,TDP1 cell noCPT,TDP1 block,DT40 TDP1 CPT,IL1B secr inh,TGFb SMAD3 inh,HepG2 viability
CCCCn1c(C)nc2cc(S(=O)(=O)N3CCOCC3)ccc21,-25%,1%,-27%,3,6%,-12%
Cn1nccc1-c1coc2c(C(=O)NCC3CCOCC3)cccc12,23µM*,nt,?,65,8%,-33%
Cc1ccc(S(=O)(=O)N2CCN(CC(=O)N3CCCC3)CC2)c(C)c1,-6%,1%,2%,-29,6%,3%
COCC(=O)Nc1cc(C(=O)N2CCCC(C(C)=O)C2)cc2nc(-c3ccccc3)n(C)c12 (stereo not drawn),1%,nt,5%,nt,nt,nt
COCCNc1ncnc2ccc(-c3cccc(OC)c3)cc12,23µM*,nt,?,nt,nt,nt
Cc1ccc(CNC(=O)c2ccc(Cn3cc(-c4ccc(C)cc4)nc3-c3ccncc3)cc2)cc1,?,nt,?,?,-25%,-20%
CN(c1ccccc1)S(=O)(=O)c1cccc(NC(=O)CSc2n[nH]c(N)n2)c1,9.2µM*,nt,9.2µM*,26,-1%,4%
CCC(C)(C)C1CCc2[nH]nc(C(=O)NC(C)C)c2C1 (stereo not drawn),21µM*,-1%,?,-18,-14%,-18%
Cc1cc(C)c(NS(=O)(=O)c2cc(-c3cnc(C4CC4)o3)ccc2C)c(C)c1,?,-6%,-21%,nt,7%,-23%
O=C(COC(=O)C1CCN(S(=O)(=O)c2ccc(Cl)c(C(F)(F)F)c2)CC1)NCC1CCCO1 (stereo not drawn),?,nt,-2%,3,-6%,1%
CCC1(c2cccc(Cl)c2)NC(=O)N(Cc2cc(C(=O)OC)c(C)o2)C1=O (stereo not drawn),18µM*,-3%,26µM*,2,-14%,-3%
Cc1cc(C)nc(N/N=C/c2cc(Br)ccc2O)n1,3.7µM*,11%,5.2µM*,126,?,-19%
Cc1cccc(N2CCN(C(=O)CCNC(=O)Cn3ccc4ccccc4c3=O)CC2)c1C,15µM*,6%,?,13,-5%,-5%
CCOc1ccc(S(=O)(=O)NCCc2csc(-c3ccc(Cl)cc3)n2)cc1,5.8µM*,2%,6.5µM*,nt,11µM*,-67%
Cc1oc2cc3c(C(=O)N4CCCCC4)c(C)oc3cc2c1C(=O)N1CCCCC1,18µM*,5%,?,21,16%,11%
COC(=O)C1(Cc2cc(-c3ccc(OC)cc3OC)no2)CCN(C(=O)OC(C)(C)C)CC1,21µM*,nt,?,6,?,-4%
Cn1c(Nc2ccc(Cl)cc2F)nc2cc(-c3ccccc3)sc2c1=O,?,nt,?,102,?,-9%
CCN(CC)CCN1C(=O)C2C(C(=O)Nc3ccc(C(C)C)cc3)C3C=CC2(O3)C1C(=O)NC1CCCCC1 (stereo not drawn),-23%,-6%,1%,-14,-1%,1%
Cc1cc(C)c(NC(=O)Cn2nc3c(cc2=O)CCCC3)c(C)c1,-5%,5%,0%,nt,-12%,-3%
CCOC(=O)[C@]12CCCC=C1N(Cc1ccc3c(c1)OCO3)C(=O)[C@H](CC(=O)NCc1cccc3ccccc13)C2,?,nt,?,-25,nt,nt
Cc1c(-c2cccc(NC(=O)c3ccc(F)c(F)c3)c2)nc2ncccn12,13µM*,0%,?,nt,?,-24%
CCOC(=O)c1ccc(Nc2c(-c3ccc(O)c(OC)c3)nc3nc[nH]n23)cc1,16µM*,5%,12µM*,nt,47%,-23%
COC(=O)c1c(OCc2cccnc2)cc(=O)n2c1CCN(C(=O)c1ccc(OC)c(F)c1)CC2,-14%,nt,8%,nt,nt,nt
COc1ccc(-c2csc(C(C)(NC(C)=O)c3ccc(OC)cc3)n2)cc1 (stereo not drawn),?,nt,16µM*,3,8%,-19%
CSc1ccc(CCNC(=O)c2ccc3c(Cl)c4c(nc3c2)CCCC4)cc1,23µM*,3%,?,nt,?,-5%
SMILES,TDP1 cell noCPT,TDP1 block,DT40 TDP1 CPT,IL1B secr inh,TGFb SMAD3 inh,HepG2 viability
Cc1cccc(N(C(=O)c2snc(C(N)=O)c2N)C(C(=O)NCC2CCCO2)c2ccc(N(C)C)cc2)c1 (stereo not drawn),?,7%,29µM*,-16,0%,2%
CCCCCn1nc(C(=O)N(CCOC)c2c(N)n(CCCC)c(=O)[nH]c2=O)c2ccccc2c1=O,0%,nt,-1%,27,4%,8%
COc1ccc(-c2csc(N(CC3CCCO3)C(=O)c3ccc(C)cc3)n2)cc1 (stereo not drawn),23µM*,-2%,26µM*,-19,?,-23%
COc1ccc(-n2nc3c(c2NC(=O)c2ccccc2S(=O)(=O)C(F)F)CS(=O)(=O)C3)cc1,7%,2%,-18%,i,-3%,0%
CCCCc1ccc(NC(=O)N[C@H](C(=O)O)C(C)CC)cc1 (stereo partly drawn),10µM*,3%,?,17,0%,15%
CCc1noc(C)c1C(=O)N1CCOc2ccc(CN3CCN(c4ccccn4)CC3)cc2C1,-3%,nt,8%[9.04 µM],nt,nt,nt
COc1ccc(-n2c(SCC(=O)NCC3CCCO3)nc3ccccc3c2=O)cc1Cl (stereo not drawn),21µM*,nt,8.2µM*,-10,-6%,-9%
CS(=O)(=O)Nc1ccccc1NS(C)(=O)=O,-11%,nt,-1%,-58*,5%,13%
Cn1cc(C(=O)c2cccc(Cl)c2)cc1C#N,-19%,-4%,0%,-4,-4%,-4%
Cc1ccc(C)c(N2CCN(S(=O)(=O)c3c(C)[nH]c(C)c3C(=O)N3CCCCC3)CC2)c1,?,9%,?,-9,8%,-20%

# High-throughput results (PubChem BioAssay)
